# Test results published in the supplement of paper PMC9492666.
# System: MDA-MB-231
# Test: relative cell viability, compound alone, vs DMSO (fraction of DMSO control); higher = less growth inhibition
# Conditions: 72 h
# 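Further: viability read out with the CCK-8 kit in 96-well plates, screening a set of 303 compounds acting on lipid metabolism targets.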
row,Compound,relative cell viability
1,CN1CCN(C(=O)C2C(C(=O)O)[C@H]3CC[C@@H]2O3)CC1 (stereo not given in full),0.616
2,C[C@@H]1OCC2(CCN(c3cnc(Sc4ccnc(N)c4Cl)c(N)n3)CC2)[C@@H]1N,0.996
3,CCC(=O)O[C@]1(C(=O)SCF)[C@H](C)C[C@H]2[C@@H]3C[C@H](F)C4=CC(=O)C=C[C@]4(C)[C@@]3(F)[C@@H](O)C[C@@]21C [Fluticasone propionate],0.813
4,COc1ccc(N(C(=O)Nc2c(C)cccc2C)c2cc(Nc3ccc(N4CCN(C)CC4)cc3)ncn2)c(OC)c1,1.11
5,COc1ccc(-c2cc(=O)c3c(O)c(OC)c(O)cc3o2)cc1OC [Eupatilin],0.739
6,CCC(=O)O[C@]1(C(=O)CCl)[C@@H](C)C[C@H]2[C@@H]3C[C@H](F)C4=CC(=O)C=C[C@]4(C)[C@@]3(F)[C@@H](O)C[C@@]21C [Halobetasol Propionate],1.13
7,CC(C)(Oc1ccc(C2CC2(Cl)Cl)cc1)C(=O)O (stereo not given) [Ciprofibrate],0.937
8,"COc1ccc(-c2coc3cc(OC)ccc3c2=O)cc1 [4',7-Dimethoxyisoflavone]",0.693
9,C[C@H](CCC(=O)O)[C@H]1CC[C@H]2[C@@H]3C[C@H](O)[C@@H]4C[C@H](O)CC[C@]4(C)[C@H]3CC[C@]12C [Hyodeoxycholic acid],1.02
10,CCCCCCCCCCOc1ccc(C(=O)Nc2cc(C(=O)NCCCC)ccc2SC)cc1,1.06
